# Epigenetic derep – Quantitative High-Throughput Screen for Regulators of Epigenetic Control. murine LDR cells, GFP reporter derepression, 30 h. Potency, µM (highest dose often 53.9 µM), inactives show top-dose GFP activation, actives largely listed as activators. 280,000 compounds, 0.2% hits; note: % of control where 0% means no effect; nearly all actives have a fitted effect of over 60% in size
#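 Derepression of a silenced CMV-GFP reporter in murine LDR cells is scored by enumerating GFP-positive cells with a laser-scanning microplate cytometer after 30 hours of treatment at 37 C.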
# Vif-APOBEC3F blk – qHTS for Inhibitors of Vif-A3F Interactions: qHTS; HeLa A3F-eYFP + Vif (tagged APOBEC3F with the HIV-1 protein that degrades it), YFP fluorescence increase; Potency, µM (highest dose often 46.1 µM), inactives show at the top dose activity, negative = active; 390,000 compounds, 0.2% hits; note: % of control where 0% means no effect; nearly all actives have a fitted effect of over 65% in size
#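 HeLa cells stably expressing A3F-eYFP plus Vif, plated and incubated overnight at 37 deg C, then exposed to compounds overnight at 37 deg C. Blocked degradation read as raised yellow fluorescence (Ex 488/Em 500-530).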
# PINK1 modulator – A Quantitative High throughput Screen to Identify Chemical Modulators of PINK1 Expression; PINK1 immunofluorescence, high-content cytometry, 24 h; Potency, µM (series often up to 76.6 µM), without a hit: at the top dose activation (PINK1 increase), actives largely listed as activators; 410,000 compounds, 0.2% hits; active = well fitted activation curve with a large enough effect; inconclusive = small, poorly fitted or top-dose-only effect; cell line not stated here; note: % of control where 0% means no effect; nearly all actives have a fitted effect of over 65% in size
#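 Fluorescence from anti-PINK1 antibody, together with nuclear and cell stains, was scanned on a laser-scanning cytometer. Before staining, stable-line cells were incubated 24 hours with compounds at 5 concentrations; primary antibody 12 h at 10 degrees C.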
# Vif-A3G inh – qHTS for Inhibitors of Vif-A3G Interactions: qHTS | 410,000 compounds, 0.076% hits | DNA dC->dU-editing enzyme APOBEC-3G (Homo sapiens), Q9HC16 | AID 602310, 2012 | Potency, µM (titrated, usually from 46.1 µM), for the others: at the top dose activity, negative = active, actives largely listed as inhibitors | HeLa A3G-eYFP + Vif (tagged APOBEC3G with the HIV-1 protein that degrades it), YFP fluorescence, overnight; note: % is set by controls: 0 for no effect and ±100 for the full control effect; nearly all actives have a fitted effect of over 60% in size
# Target sequence (Q9HC16 whole entry, looked up): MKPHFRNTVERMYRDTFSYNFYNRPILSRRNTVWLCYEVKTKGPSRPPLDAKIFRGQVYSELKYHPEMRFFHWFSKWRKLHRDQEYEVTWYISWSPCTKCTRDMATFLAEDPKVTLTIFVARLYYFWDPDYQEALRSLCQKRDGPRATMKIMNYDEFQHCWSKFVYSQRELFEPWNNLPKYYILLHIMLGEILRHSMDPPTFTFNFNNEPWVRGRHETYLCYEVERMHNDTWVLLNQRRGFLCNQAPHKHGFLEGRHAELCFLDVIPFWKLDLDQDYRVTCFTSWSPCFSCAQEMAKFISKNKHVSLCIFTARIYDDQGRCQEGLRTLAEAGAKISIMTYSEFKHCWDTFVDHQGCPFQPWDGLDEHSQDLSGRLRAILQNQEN
#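 HeLa cells stably expressing Vif and C-terminally eYFP-tagged A3G, seeded overnight at 37 deg C, then exposed to compound by pintool overnight at 37 deg C. Rise in yellow fluorescence (Ex 488/Em 500-530, Acumen) marks blocked Vif-driven A3G degradation.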
# Starred values were filed as active, the others as inactive; ? = inconclusive; / = no result shown; [ ] = remark or other dose. Shown are actives, neighbours in structure and some others; about 0.51% of the full set was active somewhere. Unless noted, calls come from the whole dose curve; as a rule, active = well fitted curve in the direction sought with a large enough effect; inconclusive = small, poorly fitted or top-dose-only effect, or another doubt; inactive = no such curve, though single readings can be large; an effect the other way counts as inactive or inconclusive. Potency is the fitted concentration of half-maximal effect.
SMILES,Epigenetic derep,Vif-APOBEC3F blk,PINK1 modulator,Vif-A3G inh
CC(C)(C)Cc1c(-c2ccc(Br)cc2)nc2ccc(Br)cn12,/,?,40µM*,-8%
CCN1/C(=C/c2ccc3cc(C)ccc3[n+]2C)Sc2ccc3sccc3c21,10µM*,?,4%,-9%
CC(c1nc2ccccc2c(=O)[nH]1)N1CCOCC1 (stereo not drawn),1%,3%,-1%,-1%
O=C(c1cc(-c2ccccc2)nc2ccccc12)N1N=C(C(F)F)CC1(O)C(F)F (stereo not drawn),-1%,-18%,15%[38.3 µM],1%
Cc1cccn2c(=O)c3cc(C#N)c(=NC(=O)c4ccncc4)n(CCCOC(C)C)c3nc12,3%,-3%,0%,-1%
c1ccc(Cn2nnc3c(N4CCOCC4)ncnc32)cc1,-1%,2%,-1%,2%
COc1ccc2c(c1)N(C)/C(=C/c1cccc[n+]1C)S2,/,?,5µM*,13µM*
CCOC(=O)N1CCN(CC(=O)c2ccc3c(c2)CCN3C(C)=O)CC1,-1%,0%,0%,0%
O=C(Nc1c2c(nn1-c1ccc(Cl)cc1)CS(=O)(=O)C2)c1ccc(Br)cc1,0%,1%,32µM*,-4%
O=Cc1sc(Nc2ccccc2)nc1Cl,1%,25µM*,4%,?
COC(=O)c1ccc(OC(=O)CCN2C(=O)C3CCCCC3C2=O)cc1 (stereo not drawn),1%,-6%,1%,2%
Cc1ccc(Cc2c(-c3ccc(Br)cc3)nc3ccc(Br)cn23)cc1,/,-20%,7%,?
O=C(CSCc1ccc(Cl)cc1)Nc1cc([N+](=O)[O-])ccc1O,1%,-1%,14µM*,2%
O=c1oc2cc(O)ccc2cc1-c1nc(-c2ccc(Cl)c(Cl)c2)cs1,7.9µM*,?,9%,?
COc1ccc2[nH]c(C(=O)N/N=C/c3ccccc3OC)cc2c1,/,-16%,5%,?
O=C(Cn1c(=O)c2cccn2c2cccnc21)NCc1ccccc1F,13%,7%,-1%,-2%
CCCCN1C(=O)c2cccc3cc(O)cc(c23)C1=O,/,1.3µM*,4%,-12%
O=C(N/N=C/c1c(O)n(-c2ccc(Cl)cn2)c(=O)c2ccccc12)c1ccncc1,0%,22µM*,3%,-19%
CCc1c(C)sc(NC(=O)CSc2nc3c(c(C(F)(F)F)n2)CCc2ccccc2-3)c1C#N,1%,-1%,16µM*,0%
Cc1cc(C(=O)OC(C(=O)Nc2cccc(C(F)(F)F)c2)c2ccccc2)c(C)o1 (stereo not drawn),0%,-30%,35µM*,-1%
O=C(Nc1cccc(OCc2cc(=O)n3c4c(sc3n2)CCCC4)c1)c1ccc(F)cc1,25µM*,-20%,17%,-2%
Cc1ccc(CNc2nc3ccc(Cl)cc3n3nnnc23)cc1,?,7.1µM*,-1%,3%
C=CCn1cc(/C=C/c2cc[n+](C)cc2)c2ccccc21,/,?,45µM*,?
CC(C)C[C@@H](CC(=O)N[C@@H](CCCN)CC(=O)N[C@@H]1CCNC[C@H]1C(=O)N[C@H](CC(=O)N[C@@H](CCC(=O)O)CC(=O)O)Cc1c[nH]c2ccccc12)NC(=O)[C@@H]1CNCC[C@H]1N,-1%,/,/,/
CC(=O)Oc1ccc2ccccc2c1C(NC(=O)Cc1ccccc1)c1ccc(Cl)cc1 (stereo not drawn),-1%,-8%,14µM*,-3%
SMILES,Epigenetic derep,Vif-APOBEC3F blk,PINK1 modulator,Vif-A3G inh
C=CCn1c(=O)/c(=C/c2ccc(O)cc2)s/c1=C(/C#N)c1nnc2n1CCCCC2,-1%,?,-3%[38.3 µM],-2%
S=C(c1cn(CCOc2cccc3ccccc23)c2ccccc12)N1CCCC1,-1%,-22%,28µM*,-7%
O=C(CSCCS(=O)(=O)c1ccc(Cl)cc1)Nc1ccccc1,0%,5%,-1%,0%
CCOc1ccc(-c2nonc2NC(=O)c2oc3ccc(F)cc3c2C)cc1,0%,4%,9%,-41%
Cc1ccc(SCC(=O)Nc2cc([N+](=O)[O-])ccc2O)cc1,1%,7%,16µM*,-5%
NC(=O)COC(=O)c1ccccc1OCc1ccccc1,3%,1%,0%,1%
CCn1cc(/C=C/c2cc[n+](C)cc2)c2ccccc21,/,-521%,28µM*,2.5µM*
CCOC(=O)C1CCCN(C(=O)c2oc3ccccc3c2C)CC1 (stereo not drawn),/,/,0%,-4%
O=c1c(O)c(-c2ccccc2)oc2cccc(O)c12,5%,/,1%,/
CCCC1=[N+](CC(=O)c2ccccc2)CCn2cccc21,1%,1%,8%,-6%
CNC(=S)Nc1cccc([N+](=O)[O-])c1,0%,13%,-1%,-1%
CN1CCN(c2ccc(NC(=O)c3ccc(-c4ccc(Cl)cc4)o3)cc2)CC1,/,3%,3%,?
CCN(CC)CCn1c(-c2ccccc2)csc1=Nc1ccccc1,-1%,3%,28µM*,0%
COC(=O)c1cc(NC(=O)c2cccc(C(F)(F)F)c2)c(=O)oc1C/C=N/OCc1cccc(Cl)c1Cl,2%,?,22µM*,-9%
CCN1/C(=C/c2ccc3ccccc3[n+]2CCCS(=O)(=O)[O-])C=Cc2cc(C)ccc21,/,7%,0%,2%
Fc1ccc(CNc2nc3ccc(Cl)cc3n3nnnc23)cc1,?,7.9µM*,4%,-12%
O=[N+]([O-])c1ccc(S(=O)(=O)Nc2ccncc2)cc1,/,-14%,0%,-4%
CN(C)c1ccc(-c2cc(-n3ccnc3)ncn2)cc1,-2%,/,1%,/
CCN(CC)c1ccc2cc(-c3nc(-c4cc(OC)c(OC)c(OC)c4)no3)c(=O)oc2c1,13µM*,?,2%,?
Cc1cc(C)n(CC(O)COCc2ccccc2)n1 (stereo not drawn),10µM*,3%,0%,2%
CCN(CC)c1ccc2cc(-c3nc(-c4ccccc4F)no3)c(=O)oc2c1,13µM*,?,3%,-26%
CCCCC1=CC2=C(c3ccco3)C(=O)C(C)(OC(=O)c3ccc(OC)cc3)C(=O)C2=CN1Cc1ccccc1 (stereo not drawn),18µM*,?,3%,-4%
CN1CC=C2C(C#N)=C(N)C(C#N)(C#N)[C@H](c3ccoc3)[C@H]2C1,-4%,-1%,40µM*,1%
COc1cc2c3nnc(-c4ccc(F)cc4)c-3cn(Cc3ccccc3F)c2cc1OC,6.3µM*,25µM*,?,?
Cc1ccccc1OCCC(=O)OCC(=O)Nc1ccc(N2CCOCC2)cc1,/,13%,-1%,-1%
N=C1S/C(=C\c2ccc(-c3cccc(Cl)c3)o2)C(=O)N1c1nccs1,?,25µM*,9%,-4%
COc1ccccc1NC(=O)c1sc2nc(C)c(C(=O)Nc3ccc(C)cc3C)c(-c3ccc(C)o3)c2c1N,10%,1%,0%,-4%
O=C(OCc1cn([C@@H]2C[C@H](c3ccc(Cl)cc3)N(CC3CCCCC3)C[C@H]2O)nn1)c1ccccc1,/,-5%,?,0%
Cn1c(=O)c(NCCO)c2c3c(cccc31)C(=O)c1ccccc1-2,8%,4%,0%,7%
O=C(Nc1sc2c(c1C(=O)NCc1ccco1)CCCC2)c1cc(=O)c2cc(Cl)ccc2o1,11%,?,40µM*,-11%

# Screening data deposited in PubChem by National Center for Advancing Translational Sciences (NCATS).
